# Source: PubChem BioAssay (EPA / NIEHS)
# Values joined by “and” are separate entries in the source; they are usually repeats but may differ in a detail not shown here. Equal entries are not always repeated. Records with an inconclusive call do not appear. A structure can be active in one record and inactive in another. Active and inactive are the calls of the source. How the source made its calls, unless noted: active means hit-call score of the fitted dose curve at least 0.9, where 1 is the maximum; inconclusive means response in the unintended direction; inactive means score below 0.9.
# Tests used:
# [1] = molecular target: Peroxisome proliferator-activated receptor gamma (Homo sapiens) (UniProt P37231); assay: OT_PPARg_PPARgSRC1_0480: Odyssey Thera (OT) 8-hour Protein-Complementation Assay for Peroxisome Proliferator-activated Receptor Gamma / SRC-1 Co-activator (AID 2283387);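 further: nuclear to cytoplasmic split Venus YFP fluorescence ratio reporting PPARg SRC-1 interaction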
# Outline: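 Protein-fragment complementation in HEK293T: Venus YFP halves (residues 1-158, 159-239, mutated to IFP1/IFP2) fused to PPARg/SRC-1. 8 h exposure; N/C ratio at 488 nm; DMSO negative control.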
# [2] = molecular target: Peroxisome proliferator-activated receptor gamma (Homo sapiens) (UniProt P37231); assay: OT_PPARg_PPARgSRC1_1440: Odyssey Thera (OT) 24-hour Protein-Complementation Assay for Peroxisome Proliferator-activated Receptor Gamma/ SRC-1 Co-activator (AID 2283388);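 further: nuclear to cytoplasmic ratio of reconstituted Venus YFP fluorescence in fixed imaged cells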
# Outline: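 Transient HEK293T, YFP fragments 1-158/159-239 (mutant IFP1/IFP2) fused to PPARg/SRC-1; 24 h dosing; fix 4% formaldehyde, Draq5; Opera imaging 488/635 nm; N/C ratio, gain vs DMSO.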
# [3] = CEETOX_H295R_11DCORT: CeeTox H295R High-throughput Steroidogenesis Assay for 11-Deoxycortisol (11DCORT) (AID 2283432; active means hit-call score of the fitted dose curve at least 0.9, where 1 is the maximum; inactive means score below 0.9;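 on AC50: 11-deoxycortisol secreted into the medium measured by LC-MS/MS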); conditions: actives raise or lower the signal
# Outline: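 Adrenal carcinoma line H295R, run per OECD 456 with minor changes, was forskolin-stimulated (10 uM, 48 h) before a 48 h chemical exposure at 0.1% DMSO. Secreted 11-deoxycortisol was quantified by HPLC-MS/MS.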
# [4] = CEETOX_H295R_OHPROG: CeeTox H295R High-throughput Steroidogenesis Assay for OH-Progesterone (OHPROG) (AID 2283435; active means hit-call score of the fitted dose curve at least 0.9, where 1 is the maximum; inactive means score below 0.9;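 on AC50: human adrenal H295R cells primed 48 h with 10 µM forskolin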); conditions: actives raise or lower the signal
# Outline: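 H295R adrenal cells prestimulated 48 h with 10 uM forskolin, then exposed 48 h to chemical (0.1% DMSO final). 17alpha-hydroxyprogesterone in medium quantified by HPLC-MS/MS; bidirectional fit versus DMSO, with MTT viability measured in the same wells.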
# [5] = CEETOX_H295R_CORTIC: CeeTox H295R High-throughput Steroidogenesis Assay for Corticosterone (CORTIC) (AID 2283437; active means hit-call score of the fitted dose curve at least 0.9, where 1 is the maximum; inactive means score below 0.9;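 further: corticosterone secreted into medium quantified by mass spectrometry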); conditions: actives raise or lower the signal
# Outline: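 Corticosterone secreted into medium is measured by reverse-phase HPLC with tandem MS following liquid-liquid extraction. Cells are forskolin-stimulated (10 uM, 48 h) before 48 h test exposure; activity fitted in both directions against DMSO.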
# [6] = CEETOX_H295R_DOC: CeeTox H295R High-throughput Steroidogenesis Assay for DOC (AID 2283439; active means hit-call score of the fitted dose curve at least 0.9, where 1 is the maximum; inactive means score below 0.9); conditions: actives raise or lower the signal
# Outline: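 H295R cells prestimulated 48 h with 10 uM forskolin, then exposed 48 h to test chemical (0.1% DMSO final). Medium 11-deoxycorticosterone measured by HPLC-MS/MS after MTBE extraction; bidirectional fit vs DMSO, viability checked by MTT in same wells.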
# [7] = CEETOX_H295R_PROG: CeeTox H295R High-throughput Steroidogenesis Assay for Progesterone (PROG) (AID 2283442; active means hit-call score of the fitted dose curve at least 0.9, where 1 is the maximum; inactive means score below 0.9;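 on AC50: human H295R adrenal cells primed with 10 µM forskolin before dosing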); conditions: actives raise or lower the signal
# Outline: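 Adrenal H295R line, forskolin-stimulated (10 uM, 48 h) before dosing. 48 h exposure, 0.1% DMSO vehicle. Secreted progesterone by reverse-phase HPLC with ESI+ MS/MS quantification; DMSO-normalised bidirectional curve fit.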
# [8] = CEETOX_H295R_OHPREG: CeeTox H295R High-throughput Steroidogenesis Assay for OH-Pregnenolone (OHPREG) (AID 2283434; active means hit-call score of the fitted dose curve at least 0.9, where 1 is the maximum; inactive means score below 0.9); conditions: actives raise or lower the signal
# Outline: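 Hormone levels in spent medium were measured by tandem mass spectrometry following liquid-liquid extraction. Cells (H295R) had been forskolin-stimulated (10 uM, 48 h) before a 48 h chemical exposure at 0.1% DMSO, with activity fitted in both directions against DMSO.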
# [9] = CEETOX_H295R_ESTRADIOL: CeeTox H295R High-throughput Steroidogenesis Assay for Estradiol (AID 2283440; active means hit-call score of the fitted dose curve at least 0.9, where 1 is the maximum; inactive means score below 0.9;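 further: estradiol secreted into medium quantified by LC-MS/MS after dansyl derivatisation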); conditions: actives raise or lower the signal
# Outline: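 Following OECD 456 with minor changes, H295R cells received 10 uM forskolin for 48 h and then test chemical for 48 h. Hormone output was read by HPLC-MS/MS, with cytotoxic concentrations diluted until MTT viability reached ≥70%.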
# Peroxisome proliferator-activated receptor gamma (Homo sapiens), sequence (P37231 whole entry, looked up, the tested form may be a part): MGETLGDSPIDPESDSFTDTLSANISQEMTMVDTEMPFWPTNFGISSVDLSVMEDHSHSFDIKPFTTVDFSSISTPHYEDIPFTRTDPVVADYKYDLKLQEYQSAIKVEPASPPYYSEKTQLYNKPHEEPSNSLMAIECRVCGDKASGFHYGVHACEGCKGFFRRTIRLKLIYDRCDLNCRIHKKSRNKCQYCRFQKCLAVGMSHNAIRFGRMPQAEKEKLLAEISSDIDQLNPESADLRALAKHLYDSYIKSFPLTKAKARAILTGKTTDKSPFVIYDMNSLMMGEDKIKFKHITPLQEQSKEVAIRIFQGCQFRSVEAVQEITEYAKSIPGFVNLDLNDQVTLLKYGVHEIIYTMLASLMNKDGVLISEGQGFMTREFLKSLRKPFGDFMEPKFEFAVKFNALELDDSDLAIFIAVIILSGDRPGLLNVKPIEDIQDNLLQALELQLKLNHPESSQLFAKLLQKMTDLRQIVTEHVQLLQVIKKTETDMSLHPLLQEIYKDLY
smiles,measurement,setting,value
C=CC(=O)NCNC(=O)C=C,outcome,[1],inactive
same,outcome,[2],inactive
Cc1ccccc1[N+](=O)[O-],outcome,[1],inactive
same,outcome,[2],inactive
O=C(O)C(F)(F)C(F)(F)C(F)(F)C(F)(F)C(F)(F)C(F)(F)C(F)(F)C(F)(F)C(F)(F)F,outcome,[1],inactive
same,outcome,[2],inactive
O=C(O)C(F)(F)C(F)(F)C(F)(F)C(F)(F)C(F)(F)F,outcome,[1],inactive
same,outcome,[2],inactive
CCCCCCCCCC[N+](C)(C)CCCCCCCCCC,outcome,[1],inactive
same,outcome,[2],inactive
CC(C)C(=O)OCC(C)(C)C(OC(=O)C(C)C)C(C)C (stereo not drawn),outcome,[1],inactive
same,outcome,[2],inactive
CO/C=C(/C(=O)OC)c1ccccc1COc1cccc(C(F)(F)F)n1,outcome,[1],inactive
same,outcome,[2],inactive
Cc1ccccc1O,outcome,[1],inactive
same,outcome,[2],inactive
COc1ccc(O)c(C(C)(C)C)c1,outcome,[1],inactive
same,outcome,[2],inactive
C1CC2OC2CC1C1CO1 (stereo not drawn),outcome,[1],inactive
same,outcome,[2],inactive
ClC1=C(Cl)[C@]2(Cl)[C@@H]3[C@@H](Cl)[C@H]4O[C@H]4[C@@H]3C1(Cl)C2(Cl)Cl,outcome,[1],inactive
same,outcome,[2],inactive
O=C(NC(=O)c1cc(F)c(F)cc1Cl)Nc1cc(F)ccc1N1CCC(C(=O)O)CC1,outcome,[1],inactive
same,outcome,[2],inactive
CCC(C)c1cc([N+](=O)[O-])cc([N+](=O)[O-])c1O (stereo not drawn),outcome,[1],inactive
same,outcome,[2],inactive
OCC(O)CO,outcome,[1],inactive
same,outcome,[2],inactive
Cc1cccc([N+](=O)[O-])c1,outcome,[1],inactive
same,outcome,[2],inactive
CC(C)(c1ccccc1)c1ccc(O)cc1,outcome,[1],inactive
same,outcome,[2],inactive
c1ccc(-c2ccccc2)cc1,outcome,[1],inactive
same,outcome,[2],inactive
CCCN(CCC)N=O,outcome,[1],inactive
same,outcome,[2],inactive
O=C(N[C@H]1CN2CCC1CC2)c1cc2ccoc2cn1,outcome,[1],inactive
same,outcome,[2],inactive
O=C(O)C(F)(F)C(F)(F)C(F)(F)C(F)(F)C(F)(F)C(F)(F)C(F)(F)C(F)(F)F,outcome,[1],inactive
same,outcome,[2],inactive
CCCCCCCCCc1ccc(O)cc1,outcome,[1],inactive
same,outcome,[2],inactive
CN(C)c1nc(=O)n(C2CCCCC2)c(=O)n1C,outcome,[1],inactive
same,outcome,[2],inactive
Oc1c(Cl)c(Cl)c(Cl)c(Cl)c1Cl,outcome,[1],inactive
same,outcome,[2],inactive
Clc1ccc(C(Cl)(Cl)Cl)cc1,outcome,[1],inactive
same,outcome,[2],inactive
O=S(=O)(O)C(F)(F)C(F)(F)C(F)(F)C(F)(F)F,outcome,[1],inactive
same,outcome,[2],inactive
COS(=O)(=O)OC,outcome,[1],inactive
same,outcome,[2],inactive
ClC1=C(Cl)[C@]2(Cl)[C@@H]3[C@@H]4C[C@@H]([C@H]5O[C@@H]45)[C@@H]3[C@@]1(Cl)C2(Cl)Cl,outcome,[1],inactive
same,outcome,[2],inactive
CCC(C)(c1ccc(O)cc1)c1ccc(O)cc1,outcome,[1],inactive
same,outcome,[2],inactive
Oc1ccc(C(c2ccc(O)cc2)(C(F)(F)F)C(F)(F)F)cc1,outcome,[1],inactive
same,outcome,[2],inactive
CC(c1ccc(O)cc1)(c1ccc(O)cc1)c1ccc(O)cc1,outcome,[1],inactive
same,outcome,[2],inactive
O=NN(c1ccccc1)c1ccccc1,outcome,[1],inactive
same,outcome,[2],inactive
Clc1ccc(Cl)cc1,outcome,[1],inactive
same,outcome,[2],inactive
Nn1cnnc1,outcome,[1],inactive
same,outcome,[2],inactive
CCSC(=O)N(CC)C1CCCCC1,outcome,[1],inactive
same,outcome,[2],inactive
same,outcome,[3],inactive
same,outcome,[4],inactive
same,outcome,[5],inactive
same,outcome,[6],inactive
same,outcome,[7],inactive
CCCCCCOC(=O)c1ccccc1C(=O)OCCCCCC,outcome,[1],inactive
same,outcome,[2],inactive
same,outcome,[5],inactive
Cc1cc2c3c(c1)C(c1ccccc1)=N[C@@H](NC(=O)c1ccncc1)C(=O)N3CC2,AC50,[1],25 µM (active) and 20.8 µM (active)
same,AC50,[2],37.4 µM (active)
same,outcome,[2],inactive
same,AC50,[8],25.4 µM (active)
same,AC50,[4],25.6 µM (active)
same,outcome,[9],inactive
same,AC50,[7],28.1 µM (active)
ClC1=C(Cl)[C@]2(Cl)[C@@H]3[C@H]4C[C@H]([C@@H]5O[C@H]45)[C@@H]3[C@@]1(Cl)C2(Cl)Cl,outcome,[1],inactive
same,outcome,[2],inactive
same,AC50,[3],7.42 µM (active)
same,AC50,[8],1.48 µM (active)
same,AC50,[4],13 µM (active)
same,outcome,[5],inactive
same,AC50,[6],14.6 µM (active)
same,AC50,[7],3 µM (active)
Oc1ccc(Cl)cc1Cl,outcome,[1],inactive
same,outcome,[2],inactive
same,outcome,[3],inactive
same,outcome,[8],inactive
same,AC50,[4],22.2 µM (active)
same,outcome,[5],inactive
same,outcome,[6],inactive
same,AC50,[9],17 µM (active)
same,outcome,[7],inactive
N#Cc1ccc(N(CC(N)=O)CC(F)(F)F)cc1C(F)(F)F,outcome,[1],inactive
same,outcome,[2],inactive
same,outcome,[8],inactive
same,outcome,[4],inactive
same,outcome,[9],inactive
same,outcome,[7],inactive
CCOP(=S)(OCC)SCSC(C)(C)C,outcome,[1],inactive
same,outcome,[2],inactive
same,AC50,[8],37 µM (active)
same,outcome,[7],inactive
CCC(C)(CC)c1cc(NC(=O)c2c(OC)cccc2OC)on1,outcome,[1],inactive
same,outcome,[2],inactive
same,outcome,[8],inactive
same,outcome,[4],inactive
same,outcome,[7],inactive
Cc1ccc(O)c(C)c1,outcome,[1],inactive
same,outcome,[2],inactive
same,outcome,[3],inactive
same,outcome,[8],inactive
same,outcome,[4],inactive
same,outcome,[5],inactive
same,outcome,[6],inactive
same,outcome,[9],inactive
same,outcome,[7],inactive
Cc1cc(O)ccc1Cl,outcome,[1],inactive
same,outcome,[2],inactive
same,outcome,[3],inactive
same,outcome,[8],inactive
same,AC50,[4],21.5 µM (active)
same,outcome,[5],inactive
same,outcome,[6],inactive
same,outcome,[9],inactive
same,outcome,[7],inactive
